Results published in the supplement of paper PMC11732987, “Enantioselective OTUD7B fragment discovery through chemoproteomics screening and high-throughput optimisation” (Communications Chemistry, 2025).

Legend:
Assay in all cases: log2 ratio of Biotin-Ahx-Ub-VS probe labelling (fragment/DMSO); higher = less target engagement (more negative = stronger competition), active = hit call of the paper (q ≤ 0.05, log2 ratio ≤ -1)
Details in all cases: compound concentration: 200 uM; treatment time: 3 h
USP42 = biological target: T1, USP42 (UniProt Q9H9J4)
T1 sequence (whole entry): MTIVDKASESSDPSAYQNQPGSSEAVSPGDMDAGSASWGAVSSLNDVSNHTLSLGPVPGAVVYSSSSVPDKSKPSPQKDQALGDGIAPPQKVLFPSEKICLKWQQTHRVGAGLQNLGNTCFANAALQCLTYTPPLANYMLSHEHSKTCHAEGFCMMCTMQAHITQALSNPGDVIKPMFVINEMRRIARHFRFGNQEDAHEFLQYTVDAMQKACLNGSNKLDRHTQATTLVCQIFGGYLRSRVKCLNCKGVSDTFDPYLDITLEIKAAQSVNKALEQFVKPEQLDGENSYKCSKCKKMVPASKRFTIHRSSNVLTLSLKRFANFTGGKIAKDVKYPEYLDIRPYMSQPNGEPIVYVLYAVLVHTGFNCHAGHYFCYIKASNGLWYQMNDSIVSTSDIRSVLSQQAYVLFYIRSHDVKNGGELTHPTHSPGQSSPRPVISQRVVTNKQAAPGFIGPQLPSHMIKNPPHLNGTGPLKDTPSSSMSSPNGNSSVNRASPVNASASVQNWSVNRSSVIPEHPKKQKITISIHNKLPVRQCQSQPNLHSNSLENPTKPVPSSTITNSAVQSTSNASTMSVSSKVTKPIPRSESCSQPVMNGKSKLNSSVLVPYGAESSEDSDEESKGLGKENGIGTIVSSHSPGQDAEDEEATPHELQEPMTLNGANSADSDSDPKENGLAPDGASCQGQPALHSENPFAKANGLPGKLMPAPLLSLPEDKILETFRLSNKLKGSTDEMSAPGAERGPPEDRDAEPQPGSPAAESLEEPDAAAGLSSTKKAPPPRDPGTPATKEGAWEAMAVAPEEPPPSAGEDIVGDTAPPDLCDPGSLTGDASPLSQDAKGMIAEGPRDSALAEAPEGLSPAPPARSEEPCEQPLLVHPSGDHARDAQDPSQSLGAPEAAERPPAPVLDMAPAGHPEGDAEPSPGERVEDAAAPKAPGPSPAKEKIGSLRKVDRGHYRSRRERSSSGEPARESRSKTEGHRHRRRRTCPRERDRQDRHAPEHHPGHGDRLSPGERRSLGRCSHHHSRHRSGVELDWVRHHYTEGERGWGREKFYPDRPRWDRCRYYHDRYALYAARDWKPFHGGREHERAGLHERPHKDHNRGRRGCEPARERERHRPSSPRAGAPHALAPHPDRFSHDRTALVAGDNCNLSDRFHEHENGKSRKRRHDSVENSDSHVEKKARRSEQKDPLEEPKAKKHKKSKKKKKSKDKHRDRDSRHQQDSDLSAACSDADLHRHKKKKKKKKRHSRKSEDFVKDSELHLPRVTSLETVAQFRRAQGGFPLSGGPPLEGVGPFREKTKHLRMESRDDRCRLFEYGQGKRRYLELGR
Outline: (§1)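 Labelled DUBs were enriched with NeutrAvidin, digested with LysC and trypsin, and run by diaPASEF LC-MS/MS. The labelling used Biotin-Ahx-Ub-VS at 0.5 µM final for 1 h on HEK293T lysate (495 µg per sample) previously treated in triplicate with fragment at 200 µM or vehicle for 3 h. Values are average log2 fragment/vehicle ratios by unpaired t-test on global-median-normalised Spectronaut quantities of proteins with ≥2 unique peptides.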

USP46 = USP46 (UniProt P62068)
Chain of USP46 (P62068 whole entry): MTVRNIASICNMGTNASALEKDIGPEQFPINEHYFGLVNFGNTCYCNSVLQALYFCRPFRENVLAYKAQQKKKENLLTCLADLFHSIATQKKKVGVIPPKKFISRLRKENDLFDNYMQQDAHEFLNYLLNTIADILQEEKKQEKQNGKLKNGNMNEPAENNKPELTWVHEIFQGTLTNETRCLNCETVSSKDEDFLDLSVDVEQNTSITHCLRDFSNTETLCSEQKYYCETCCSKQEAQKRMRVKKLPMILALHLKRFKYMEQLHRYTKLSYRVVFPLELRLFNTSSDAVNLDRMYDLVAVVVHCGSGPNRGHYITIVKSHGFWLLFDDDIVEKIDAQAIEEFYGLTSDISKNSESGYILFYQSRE
Outline: as §1

USP47 = biological target: T2, USP47 (UniProt Q96K76)
T2 sequence (whole entry): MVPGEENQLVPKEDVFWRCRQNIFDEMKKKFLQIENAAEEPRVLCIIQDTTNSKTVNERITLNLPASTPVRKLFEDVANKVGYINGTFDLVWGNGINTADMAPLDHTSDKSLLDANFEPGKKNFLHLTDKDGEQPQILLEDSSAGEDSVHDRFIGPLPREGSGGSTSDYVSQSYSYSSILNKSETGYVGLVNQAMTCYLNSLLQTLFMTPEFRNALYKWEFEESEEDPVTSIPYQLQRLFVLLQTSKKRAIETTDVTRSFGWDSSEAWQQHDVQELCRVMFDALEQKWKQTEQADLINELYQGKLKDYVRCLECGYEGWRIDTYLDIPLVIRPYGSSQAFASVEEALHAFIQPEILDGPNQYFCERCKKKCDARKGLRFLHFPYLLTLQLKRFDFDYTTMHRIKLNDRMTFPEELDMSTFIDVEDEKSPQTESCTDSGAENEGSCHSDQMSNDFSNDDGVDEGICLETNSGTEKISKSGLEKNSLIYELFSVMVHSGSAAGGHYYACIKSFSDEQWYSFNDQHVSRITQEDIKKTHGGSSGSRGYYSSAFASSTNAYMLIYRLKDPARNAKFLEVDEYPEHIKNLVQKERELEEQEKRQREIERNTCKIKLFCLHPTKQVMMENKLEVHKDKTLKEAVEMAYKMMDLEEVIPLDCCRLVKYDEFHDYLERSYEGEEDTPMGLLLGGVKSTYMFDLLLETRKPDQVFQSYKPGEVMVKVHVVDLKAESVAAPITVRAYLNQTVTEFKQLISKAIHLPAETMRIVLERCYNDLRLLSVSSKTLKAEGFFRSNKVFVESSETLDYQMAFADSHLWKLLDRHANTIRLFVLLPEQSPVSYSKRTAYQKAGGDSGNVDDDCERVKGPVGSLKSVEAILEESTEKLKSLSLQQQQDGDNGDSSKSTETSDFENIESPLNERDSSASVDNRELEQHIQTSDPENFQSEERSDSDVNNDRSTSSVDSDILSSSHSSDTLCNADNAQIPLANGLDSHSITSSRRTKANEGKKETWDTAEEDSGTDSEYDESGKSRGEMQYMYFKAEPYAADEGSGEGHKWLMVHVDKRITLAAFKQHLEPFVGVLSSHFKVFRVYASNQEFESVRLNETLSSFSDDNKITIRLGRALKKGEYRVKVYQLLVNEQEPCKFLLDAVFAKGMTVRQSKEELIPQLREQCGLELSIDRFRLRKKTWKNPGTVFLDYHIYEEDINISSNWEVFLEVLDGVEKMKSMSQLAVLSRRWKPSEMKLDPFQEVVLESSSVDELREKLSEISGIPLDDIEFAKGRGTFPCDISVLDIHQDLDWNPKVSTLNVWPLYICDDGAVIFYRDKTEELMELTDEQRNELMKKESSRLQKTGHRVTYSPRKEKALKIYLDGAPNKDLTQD
Outline: as §1

USP48 = biological target: T3, USP48 (UniProt Q86UV5)
T3 sequence (whole entry): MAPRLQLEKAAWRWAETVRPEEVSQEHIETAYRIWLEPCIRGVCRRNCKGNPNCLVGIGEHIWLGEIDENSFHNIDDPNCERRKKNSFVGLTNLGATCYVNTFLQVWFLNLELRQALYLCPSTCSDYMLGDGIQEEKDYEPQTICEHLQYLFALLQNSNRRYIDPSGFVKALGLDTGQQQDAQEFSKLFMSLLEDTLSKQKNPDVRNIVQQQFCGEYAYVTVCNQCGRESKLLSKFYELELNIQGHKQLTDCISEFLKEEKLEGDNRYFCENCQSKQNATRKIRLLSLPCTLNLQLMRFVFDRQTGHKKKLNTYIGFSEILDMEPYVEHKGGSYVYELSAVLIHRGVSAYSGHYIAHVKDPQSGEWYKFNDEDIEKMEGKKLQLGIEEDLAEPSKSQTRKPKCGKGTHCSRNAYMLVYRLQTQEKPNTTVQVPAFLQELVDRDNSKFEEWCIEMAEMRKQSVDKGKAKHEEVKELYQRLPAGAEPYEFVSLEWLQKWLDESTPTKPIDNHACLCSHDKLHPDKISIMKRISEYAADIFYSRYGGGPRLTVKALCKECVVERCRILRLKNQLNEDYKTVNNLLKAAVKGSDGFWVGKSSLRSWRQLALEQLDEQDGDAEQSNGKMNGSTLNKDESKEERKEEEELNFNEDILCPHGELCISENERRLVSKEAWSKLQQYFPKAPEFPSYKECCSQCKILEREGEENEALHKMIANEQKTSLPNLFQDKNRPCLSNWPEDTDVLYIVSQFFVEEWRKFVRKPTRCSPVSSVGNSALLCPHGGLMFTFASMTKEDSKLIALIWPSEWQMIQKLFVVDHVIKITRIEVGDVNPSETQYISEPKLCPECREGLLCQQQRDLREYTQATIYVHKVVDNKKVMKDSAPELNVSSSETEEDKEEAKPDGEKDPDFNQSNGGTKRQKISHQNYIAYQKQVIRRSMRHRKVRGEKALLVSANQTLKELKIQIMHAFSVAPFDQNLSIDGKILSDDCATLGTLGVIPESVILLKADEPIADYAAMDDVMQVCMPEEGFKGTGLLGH
Outline: as §1

USP5 = biological target: T4, USP5 (UniProt P45974)
T4 sequence (whole entry): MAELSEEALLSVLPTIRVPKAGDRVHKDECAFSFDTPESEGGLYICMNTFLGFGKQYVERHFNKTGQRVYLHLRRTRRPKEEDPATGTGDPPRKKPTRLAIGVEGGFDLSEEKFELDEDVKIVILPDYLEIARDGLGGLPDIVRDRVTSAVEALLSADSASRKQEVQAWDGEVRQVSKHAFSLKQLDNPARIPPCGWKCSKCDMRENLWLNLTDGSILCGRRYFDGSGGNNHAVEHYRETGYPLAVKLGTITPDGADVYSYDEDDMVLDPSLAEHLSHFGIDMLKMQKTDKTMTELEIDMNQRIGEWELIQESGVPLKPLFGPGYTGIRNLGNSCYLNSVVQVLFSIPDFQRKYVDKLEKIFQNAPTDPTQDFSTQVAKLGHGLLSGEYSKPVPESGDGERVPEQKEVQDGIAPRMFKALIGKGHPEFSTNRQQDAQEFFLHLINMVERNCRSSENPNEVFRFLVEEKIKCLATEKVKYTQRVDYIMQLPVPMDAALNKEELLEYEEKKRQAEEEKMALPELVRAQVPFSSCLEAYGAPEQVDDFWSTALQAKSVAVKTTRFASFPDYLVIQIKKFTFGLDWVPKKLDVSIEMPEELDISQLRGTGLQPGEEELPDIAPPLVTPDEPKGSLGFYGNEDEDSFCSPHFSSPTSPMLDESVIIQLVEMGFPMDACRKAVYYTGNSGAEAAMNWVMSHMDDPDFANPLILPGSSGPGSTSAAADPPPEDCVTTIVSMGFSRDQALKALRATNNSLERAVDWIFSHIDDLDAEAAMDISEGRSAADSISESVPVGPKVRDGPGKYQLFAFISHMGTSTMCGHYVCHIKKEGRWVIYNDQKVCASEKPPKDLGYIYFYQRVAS
Outline: as §1

USP54 = USP54 (UniProt Q70EL1)
Chain of USP54 (Q70EL1 whole entry): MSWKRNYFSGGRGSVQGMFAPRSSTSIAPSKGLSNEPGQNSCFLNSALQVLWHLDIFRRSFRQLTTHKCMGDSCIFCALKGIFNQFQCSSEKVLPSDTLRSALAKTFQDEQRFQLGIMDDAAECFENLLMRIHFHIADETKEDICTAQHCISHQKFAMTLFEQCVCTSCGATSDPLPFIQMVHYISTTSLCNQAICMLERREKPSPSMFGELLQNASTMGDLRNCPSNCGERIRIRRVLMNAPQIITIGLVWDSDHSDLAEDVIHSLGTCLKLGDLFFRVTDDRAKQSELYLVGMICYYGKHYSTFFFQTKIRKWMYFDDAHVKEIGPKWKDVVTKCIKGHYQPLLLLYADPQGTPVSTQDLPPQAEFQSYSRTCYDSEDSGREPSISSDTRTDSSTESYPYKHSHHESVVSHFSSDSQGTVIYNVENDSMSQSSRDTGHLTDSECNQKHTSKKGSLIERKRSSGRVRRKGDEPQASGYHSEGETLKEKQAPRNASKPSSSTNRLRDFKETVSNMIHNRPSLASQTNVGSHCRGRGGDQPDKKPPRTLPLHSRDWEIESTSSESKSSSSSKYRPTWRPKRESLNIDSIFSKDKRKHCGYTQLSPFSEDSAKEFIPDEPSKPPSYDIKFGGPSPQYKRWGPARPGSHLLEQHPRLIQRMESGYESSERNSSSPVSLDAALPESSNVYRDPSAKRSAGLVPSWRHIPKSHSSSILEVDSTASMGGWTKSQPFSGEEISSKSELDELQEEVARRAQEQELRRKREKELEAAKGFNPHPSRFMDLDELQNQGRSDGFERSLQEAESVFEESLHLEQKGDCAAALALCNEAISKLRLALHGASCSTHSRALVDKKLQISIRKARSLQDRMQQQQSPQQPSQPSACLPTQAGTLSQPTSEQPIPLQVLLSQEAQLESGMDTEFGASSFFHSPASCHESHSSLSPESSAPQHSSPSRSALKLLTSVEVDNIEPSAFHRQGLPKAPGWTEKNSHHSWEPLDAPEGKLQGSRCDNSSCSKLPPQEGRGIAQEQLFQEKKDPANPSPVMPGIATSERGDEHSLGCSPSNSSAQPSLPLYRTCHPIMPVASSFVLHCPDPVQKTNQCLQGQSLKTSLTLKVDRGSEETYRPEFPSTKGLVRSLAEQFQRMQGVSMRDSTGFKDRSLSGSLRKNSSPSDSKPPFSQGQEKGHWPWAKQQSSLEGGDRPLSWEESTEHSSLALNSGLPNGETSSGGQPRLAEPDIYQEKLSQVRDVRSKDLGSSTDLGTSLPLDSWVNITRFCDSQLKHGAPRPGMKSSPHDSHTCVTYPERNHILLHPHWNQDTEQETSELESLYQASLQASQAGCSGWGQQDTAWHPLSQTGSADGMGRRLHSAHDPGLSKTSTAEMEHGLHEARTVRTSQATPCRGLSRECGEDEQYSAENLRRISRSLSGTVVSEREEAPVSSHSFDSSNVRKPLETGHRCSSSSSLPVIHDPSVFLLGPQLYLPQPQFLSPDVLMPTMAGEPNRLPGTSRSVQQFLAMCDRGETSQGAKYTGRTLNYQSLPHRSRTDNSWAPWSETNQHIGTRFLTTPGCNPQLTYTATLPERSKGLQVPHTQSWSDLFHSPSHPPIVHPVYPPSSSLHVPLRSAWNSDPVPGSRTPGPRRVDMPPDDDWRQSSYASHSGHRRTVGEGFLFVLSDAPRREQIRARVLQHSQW
Outline: as §1

USP7 = USP7 (UniProt Q93009)
Chain of USP7 (Q93009 whole entry, looked up): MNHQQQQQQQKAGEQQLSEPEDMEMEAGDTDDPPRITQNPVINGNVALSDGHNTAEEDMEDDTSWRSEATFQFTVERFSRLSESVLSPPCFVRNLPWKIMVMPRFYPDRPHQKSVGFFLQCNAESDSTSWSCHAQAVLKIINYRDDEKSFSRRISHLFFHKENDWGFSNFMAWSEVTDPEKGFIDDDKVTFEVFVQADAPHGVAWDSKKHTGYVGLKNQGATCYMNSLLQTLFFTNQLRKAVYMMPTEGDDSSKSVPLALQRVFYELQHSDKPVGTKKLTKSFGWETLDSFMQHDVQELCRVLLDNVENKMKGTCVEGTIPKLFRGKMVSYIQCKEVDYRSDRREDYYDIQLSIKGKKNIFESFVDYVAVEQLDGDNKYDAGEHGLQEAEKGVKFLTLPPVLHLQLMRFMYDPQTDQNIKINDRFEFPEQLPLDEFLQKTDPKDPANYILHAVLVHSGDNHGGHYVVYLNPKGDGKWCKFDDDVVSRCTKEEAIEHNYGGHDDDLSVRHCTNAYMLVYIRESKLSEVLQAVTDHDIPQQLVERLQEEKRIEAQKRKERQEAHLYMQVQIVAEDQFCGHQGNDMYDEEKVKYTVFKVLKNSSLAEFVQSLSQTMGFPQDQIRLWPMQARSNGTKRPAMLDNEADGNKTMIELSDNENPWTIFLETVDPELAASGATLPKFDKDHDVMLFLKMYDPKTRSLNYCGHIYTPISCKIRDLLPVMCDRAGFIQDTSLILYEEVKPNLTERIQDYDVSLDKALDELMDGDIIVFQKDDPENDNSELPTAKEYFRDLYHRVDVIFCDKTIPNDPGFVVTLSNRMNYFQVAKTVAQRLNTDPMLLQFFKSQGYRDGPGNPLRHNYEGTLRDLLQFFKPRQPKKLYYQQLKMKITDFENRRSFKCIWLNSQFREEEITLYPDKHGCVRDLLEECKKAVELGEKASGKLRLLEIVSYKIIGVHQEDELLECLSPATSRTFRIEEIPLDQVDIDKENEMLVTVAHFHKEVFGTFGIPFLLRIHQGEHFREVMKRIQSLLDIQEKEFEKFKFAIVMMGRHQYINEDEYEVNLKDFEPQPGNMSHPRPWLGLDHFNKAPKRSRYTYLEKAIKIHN
Outline: as §1

USP8 = biological target: T5, USP8 (UniProt P40818)
T5 sequence (whole entry): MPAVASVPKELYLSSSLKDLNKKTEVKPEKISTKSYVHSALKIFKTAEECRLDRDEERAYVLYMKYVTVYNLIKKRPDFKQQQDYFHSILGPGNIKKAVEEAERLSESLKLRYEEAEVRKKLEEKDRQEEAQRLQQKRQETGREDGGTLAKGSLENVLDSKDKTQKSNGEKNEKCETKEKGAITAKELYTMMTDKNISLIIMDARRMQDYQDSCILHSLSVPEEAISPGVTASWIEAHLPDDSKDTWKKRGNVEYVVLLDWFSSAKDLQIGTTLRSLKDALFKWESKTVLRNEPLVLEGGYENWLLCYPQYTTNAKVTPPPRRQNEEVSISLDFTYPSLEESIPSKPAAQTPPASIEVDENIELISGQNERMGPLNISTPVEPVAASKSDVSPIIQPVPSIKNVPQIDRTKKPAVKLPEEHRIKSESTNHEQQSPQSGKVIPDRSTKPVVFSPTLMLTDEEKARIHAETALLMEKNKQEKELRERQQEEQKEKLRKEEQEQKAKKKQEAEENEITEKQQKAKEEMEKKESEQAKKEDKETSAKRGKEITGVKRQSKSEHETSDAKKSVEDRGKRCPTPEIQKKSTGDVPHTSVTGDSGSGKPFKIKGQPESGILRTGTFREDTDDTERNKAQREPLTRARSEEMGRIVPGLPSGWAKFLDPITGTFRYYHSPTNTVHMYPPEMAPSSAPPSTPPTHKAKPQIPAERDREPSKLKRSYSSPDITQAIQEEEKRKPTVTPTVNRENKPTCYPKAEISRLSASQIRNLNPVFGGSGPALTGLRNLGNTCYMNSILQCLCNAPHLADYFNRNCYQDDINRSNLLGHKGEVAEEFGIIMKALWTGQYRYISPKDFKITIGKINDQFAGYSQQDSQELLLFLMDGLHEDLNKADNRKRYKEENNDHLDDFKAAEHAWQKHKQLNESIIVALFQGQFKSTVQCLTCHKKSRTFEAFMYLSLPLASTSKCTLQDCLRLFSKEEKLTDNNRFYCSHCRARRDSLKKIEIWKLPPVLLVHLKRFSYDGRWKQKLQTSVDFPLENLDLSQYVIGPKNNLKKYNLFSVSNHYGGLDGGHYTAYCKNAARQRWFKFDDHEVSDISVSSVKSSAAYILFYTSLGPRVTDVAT
Outline: as §1

USP9X = USP9X (UniProt Q93008)
Outline: as §1

UniProt O00487 = biological target: UniProt O00487
Chain of UniProt O00487 (O00487 whole entry): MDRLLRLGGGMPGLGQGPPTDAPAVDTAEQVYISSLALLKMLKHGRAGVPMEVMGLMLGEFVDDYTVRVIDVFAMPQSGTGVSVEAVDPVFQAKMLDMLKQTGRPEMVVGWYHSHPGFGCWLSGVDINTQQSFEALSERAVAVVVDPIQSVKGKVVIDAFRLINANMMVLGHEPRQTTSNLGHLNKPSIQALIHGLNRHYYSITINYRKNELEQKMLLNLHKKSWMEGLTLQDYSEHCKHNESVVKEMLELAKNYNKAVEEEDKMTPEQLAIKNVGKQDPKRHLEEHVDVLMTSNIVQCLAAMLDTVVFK
Outline: as §1

Measured: log2 ratio of Biotin-Ahx-Ub-VS probe labelling

COCC[C@@H](NC(=O)CCl)c1ccccc1
inactive: USP42 0.331 | USP46 0.164 | USP47 -0.122 | USP48 -0.261 | USP5 0.0242 | USP54 0.235 | USP7 -0.0296 | USP8 -0.0978 | USP9X -0.0244 | UniProt O00487 -0.0153

Cc1ccccc1OCC(=O)N1CCN(C(=O)CCl)CC1
active: USP47 -1.19
inactive: USP42 0.258 | USP46 -0.329 | USP48 -0.356 | USP5 0.0461 | USP54 -0.923 | USP7 -0.701 | USP8 0.0472 | USP9X -0.0136 | UniProt O00487 0.0797

O=C(CCl)N1CCOC(c2cccc(F)c2)C1 (stereo not given)
inactive: USP42 -0.424 | USP46 -0.374 | USP47 -0.467 | USP5 0.362 | USP54 0.45 | USP7 -0.705 | USP8 -0.461 | USP9X -0.504 | UniProt O00487 0.15
active: USP48 -1.36
